Compound activity (PubChem)
Hits are enriched below; roughly 4.5% of the tested compounds scored in any of these assays.
GBA mod: alters purified human glucocerebrosidase activity | purified enzyme, resorufin glucoside fluorescence (screen aimed at inhibitors), 20 min | Potency, µM | 1.1% of 48,000 active; in the data active = potency below about 15 µM; inconclusive = mostly about 16 µM to 33 µM;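 note: the screen sought inhibitors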
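Normal human glucocerebrosidase (0.2 nM final) was assayed with resorufin β-D-glucopyranoside (30 uM final) in 50mM citric acid/KH2PO4, 10mM sodium taurocholate, 0.01% tween-20, pH 5.9. Compounds were titrated; fluorescence (Ex 548, Em 600) read after 20 min at RT.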
TSHR agonist: agonists of human thyroid stimulating hormone receptor. HEK293-CNG-TSHR cells (CNG channel as cAMP sensor), membrane potential dye, cAMP. Potency, µM (series often up to 57.1 µM), for the others: at the top dose activation, usual class: activators. 0.48% of 73,000 active. AID 926; active = well fitted activation curve with a large enough effect in the main read-out, with a control signal flat, not every such curve was filed as active; inconclusive = small, poorly fitted or top-dose-only effect, or a change in a side signal; inactive = no such curve, though single readings can be large or run the other way; % of control where 0% means no effect;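 note: the control signal comes from parental cells without the receptor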
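HEK 293 cells stably expressing TSHR and a modified CNG channel, with CNG-only parental cells as counterscreen, were preloaded 60 min at room temperature with membrane potential dye containing 100 uM RO 20-1724. Compound exposure was 30 min, and depolarization was read as fluorescence at 590 nm.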
ERK AVP block: blocks ERK signaling stimulated by vasopressin; HEK293-V1b, vasopressin-stimulated pERK AlphaScreen; Potency, µM (series often up to 57.5 µM), for inactives: at the highest dose activity, negative = inhibition, usual class: inhibitors; 0.99% of 72,000 active; note: % is set by controls: 0 for no effect and ±100 for the full control effect; nearly all actives have a fitted effect of over 55% in size
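Phosphorylated ERK1/2 detected via AlphaScreen bead proximity in lysates of V1b-expressing HEK293 cells given 25 nM vasopressin for 5 min after 30 min compound exposure (37 °C). AC50 from Hill equation; basal DMSO 0%, vasopressin 100%.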
Casp7 inh: caspase-7 (human) inhibition, allosteric or competitive; Potency, µM (doses to about 57.5 µM), without a hit: at the top dose activity change, negative = inhibition, usual class: inhibitors; recombinant caspase-7, Ac-DEVD-AFC fluorescence rate; P55210; 0.02% of 75,000 active; active = well fitted inhibition curve with a large enough effect in the main read-out, with a control signal flat, not every such curve was filed as active; inconclusive = small, poorly fitted or top-dose-only effect, or a change in a side signal; note: % of control where 0% means no effect
HEK293 cAMP ctrl: parental HEK293 cAMP activation (counter-screen) | parental HEK293 CNG cAMP sensor, membrane potential fluorescence | AID 938 | 2.5% of 73,000 active | Potency, µM (series often up to 57.1 µM), without a hit: top-dose activation, actives largely listed as activators; note: % of control where 0% means no effect; nearly all actives have a fitted effect of over 55% in size
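Parental HEK 293 cells stably expressing a modified CNG channel (no TSHR) report cAMP rise as membrane depolarization. Membrane potential dye with 100 uM RO 20-1724 was loaded for 60 min at room temperature, then compound added for 30 min; fluorescence read at 590 nm.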
Caspase-1 inhib: allosteric or competitive inhibitors of human caspase-1; P29466; Caspase-1 enzyme, Ac-WEHD-AFC fluorogenic rate; Potency, µM (doses to about 57.5 µM), for inactives: at the top dose activity change, negative = inhibition, actives largely listed as inhibitors; 0.03% of 75,000 active; AID 900;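 note: plate controls were vehicle for no effect and no substrate for full effect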
* hit, by the source's call; i = inactive; ? = inconclusive; / = no result shown; [ ] = dose if it differs, or a comment. Unless noted, calls come from the whole dose curve; as a rule, active = well fitted curve in the direction sought with a large enough effect; inconclusive = small, poorly fitted or top-dose-only effect, or another doubt; inactive = no such curve, though single readings can be large; an effect the other way counts as inactive or inconclusive. Potency is the fitted concentration of half-maximal effect.

SMILES | GBA mod | TSHR agonist | ERK AVP block | Casp7 inh | HEK293 cAMP ctrl | Caspase-1 inhib
CCNC(=O)[C@@H]1O[C@@H](n2cnc3c(N)nc(NCCc4ccc(CCC(=O)O)cc4)nc32)[C@H](O)[C@@H]1O | / | / | -28% | 1% | 13% | 1%
COC(=O)c1[nH]c2cc(OC)c(OC)cc2c1NC(=O)CN1CCN(Cc2ccccc2)CC1 | ? | -2% | 10µM* | 0% | -12% | 0%
Cc1noc(C)c1COC(=O)c1ccccc1Oc1ccccc1 | >77 | ? | 5% | -1% | 32µM* | -3%
COc1ccc(C(=O)c2no[n+]([O-])c2C(=O)c2ccc(OC)cc2)cc1 | >77 | 2% | ? | -4% | 11% | -5%
Cc1cc(C)n(-c2nc(SCC(=O)NCC3CCCO3)c3c4c(sc3n2)CCCC4)n1 (stereo not given) | >77 | ? | -14% | -6% | 25µM* | -4%
OC[C@@H]1O[C@@H](n2cnc3c(N[C@@H]4C[C@@H]5CC[C@H]4C5)ncnc32)[C@@H](O)[C@H]1O | / | -6% | 7% | 2% | 18% | 1%
CC(=O)N1CCC2(CC1)CCN(c1ccc(-c3ccccc3)cc1)CC2 | / | -17% | ? | -5% | -7% | ?
CC(C)=CCc1c(O)cc(O)c2c1O[C@H](c1ccccc1)CC2=O | / | 13% | 20% | -2% | 26% | -1%
Cc1ccc(Cn2c(-c3nonc3N)nc3ccccc32)cc1 | >77 | ? | 7% | -3% | 32µM* | -2%
O=C(C(Cc1ccccc1)n1cccc1)N1CCCCC1 (stereo not given) | / | / | -24% | -3% | 3% | 5%
COc1ccc(-n2nnc3c(=O)n(Cc4ccccc4C)cnc32)cc1 | >77 | / | -12% | -1% | 27% | 2%
Cn1cccc1C(=O)N1CCC[C@@]2(CCN(c3ccncc3)C2)C1 | / | ? | -17% | 1% | 5µM* | -2%
COC(=O)N(/C=C/c1ccc(OC)cc1)CCc1ccc(OC)c(OC)c1 | / | 12%[11.4 µM] | 3%[11.5 µM] | 0%[11.5 µM] | 20%[11.4 µM] | -2%[11.5 µM]
COc1cc2c(cc1OC)C(CCN)=NCC2 | / | 0%[11.4 µM] | -5%[11.5 µM] | -10%[11.5 µM] | 3%[11.4 µM] | -5%[11.5 µM]
Cc1cc(-c2ccccc2)c(C#N)c(SCC(N)=O)n1 | >77 | 0% | -15% | 1% | 12% | -2%
C1CCC(N=C(NC23CC4CC(CC(C4)C2)C3)N2CCOCC2)CC1 | / | ? | 9% | 2% | 25µM* | 0%
O=C(c1ccccc1F)N1CCN(c2ccccc2F)CC1 | >77 | -3% | -8% | -1% | 2% | -3%
O=C(c1cccs1)c1no[n+]([O-])c1C(=O)c1cccs1 | >77 | -5% | 5µM* | 0% | -4% | 1%
O=C(O)C[C@H](Sc1ccccc1)c1ccccc1 | / | ? | -15%[11.5 µM] | 0%[11.5 µM] | ? | 0%[11.5 µM]
C=C1C(=O)O[C@H]2C[C@@]3(C)CCCC(=C)[C@@H]3C[C@H]12 | / | 2% | / | / | 2% | /
CC(C)c1ccc(NC(=O)C2CC(=O)N=C(N)S2)cc1 (stereo not given) | 3.8* | -7% | 1% | 0% | -4% | -1%
O=C(O)c1cc(NCc2ccccc2C(F)(F)F)ccc1N1CCOCC1 | 13* | 12% | -8% | 1% | 4% | -1%
CCC(C)(C)C(=O)O[C@@H]1C[C@H](C)C=C2C=C[C@H](C)[C@@H](CC[C@H]3C[C@@H](O)CC(=O)O3)[C@H]21 | / | / | 12%[25.7 µM] | -3%[25.7 µM] | 5%[25.6 µM] | -2%[25.7 µM]
CN(C)c1nc(N)c(C(=O)N=C(N)N)nc1Cl | / | ? | 11% | 0% | 25µM* | 2%
COc1ccc(C=Nc2c(O)ccc3ccccc23)cc1OC | / | -3%[11.4 µM] | -20%[11.5 µM] | 0%[11.5 µM] | 0%[11.4 µM] | -3%[11.5 µM]
SMILES | GBA mod | TSHR agonist | ERK AVP block | Casp7 inh | HEK293 cAMP ctrl | Caspase-1 inhib
CCCC(=O)Nc1nc2ccc(NC(=O)c3ccc(Br)o3)cc2s1 | >77 | 7% | 20µM* | -4% | 3% | -5%
CCC(=O)N[C@@H]1Cc2ccccc2[C@@H](c2ccccc2)C1 | / | ? | ? | -6% | 20µM* | 0%
O=C(CSc1nnc(-c2ccco2)n1Cc1ccccc1)c1ccc(F)cc1 | >77 | ? | 7% | -22% | 25µM* | -9%
Cc1cnn(-c2ccc3nnc(-c4ccc(Br)cc4)n3n2)c1 | / | ? | -2% | 1% | 10µM* | -2%
Cn1c(C(=O)N(Cc2ccccc2)Cc2cccs2)cc2sccc21 | / | ? | -16% | -1% | 16µM* | -2%
CCCCS(=O)(=O)/C=C\C1C2C=CC(C2)C1S(=O)(=O)CCCC (stereo not given) | >77 | 29% | 4% | 2% | 9% | 1%
COCCn1c(=O)c(-c2cccc(C#N)c2)nc2cnc(Nc3ccccc3)nc21 | / | ? | -8% | ? | 0.25µM* | /
C=COCCn1c(-c2nonc2N)nc2ccccc21 | / | ? | 0% | -1% | 25µM* | -2%
O=C(c1ccco1)N(CC1CCCO1)c1nc(-c2ccccc2)cs1 (stereo not given) | >77 | ? | 5% | -5% | ? | -2%
N#Cc1nc(COc2ccccc2F)oc1NCc1ccc(F)cc1 | / | ? | ? | -14% | ? | -5%
CCOC(=O)CSc1nc2c(sc3ccccc32)c(=O)n1CCCN1CCOCC1 | i | ? | 15% | -1% | 13µM* | -1%
CC(C)CNC(=O)CN(C1CCCCC1)S(C)(=O)=O | >77 | ? | -4% | -1% | ? | 0%
O=C(NCCO)c1nc(NCCO)c2ccccc2n1 | >77 | 3% | 1% | 1% | 1% | 0%
O=C(NCc1ccccc1)c1ccc(Cc2nc3ccccc3[nH]2)cc1 | / | -6% | / | -3% | 5% | -2%
Cc1cccc(-c2nnc3sc(-c4ccccc4C)nn23)c1 | >77 | ? | -23% | -5% | 32µM* | -5%
CCC(Sc1nnc(C)s1)C(=O)Nc1nccs1 (stereo not given) | ? | ? | ? | -3% | 25µM* | -2%
COc1ccc(-c2ccc(-c3noc(-c4ccccc4C)n3)c(OC)n2)cc1 | 11* | 7% | -3% | -14% | 10% | -15%
CN(C)c1ccc(-c2cncnc2Nc2ccc(F)cc2)cc1 | / | -8% | ? | 1% | -3% | -4%
CCCn1c(SCC(=O)Nc2ccccc2-c2ccccc2)nnc1-c1ccoc1C | >77 | ? | -10% | -1% | 16µM* | 0%
COCCn1c(COC)nc2ccccc21 | >77 | 0% | 1% | -4% | 4% | 0%
N#CCCn1c(=O)c(-c2cc(F)cc(F)c2)nc2cnc(OCc3ccccc3)nc21 | / | -9% | -26% | ? | 12%[0.457 µM] | /
